Measurements published in PubChem BioAssay (NCI).
The panel holds about 83,000 compounds, 20% with a hit somewhere; the sample as a whole holds those more often.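 The test compound was applied at a single concentration to cells in 96-well plates for 48 hours, and percent growth was recorded.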 Calls of active or inactive are those of the source. How the source made its calls: active means growth percent below 10; inactive means the rest.

Key:
Experiment in all cases: NCI-60 one-dose screen, 48 h (100 = growth as untreated, 0 = no growth, -100 = all killed)
Conditions in all cases: 10 µM unless noted
BT-549 breast = tested on: BT-549 breast
MDA-MB-435 melanoma = tested on: MDA-MB-435 melanoma
SW-620 colon = tested on: SW-620 colon
MCF7 breast = tested on: MCF7 breast
HCT-116 colon = tested on: HCT-116 colon
HCC-2998 colon = tested on: HCC-2998 colon
KM12 colon = tested on: KM12 colon

Measured: growth

O=NC1CC=CCC1c1ccccc1 (configuration not stated)
inactive: BT-549 breast 105% | MDA-MB-435 melanoma 112% | SW-620 colon 105% | MCF7 breast 108% | HCT-116 colon 95.6% | HCC-2998 colon 104% | KM12 colon 112%

Nc1nc(N)c([N+](=O)[O-])c(=O)[nH]1
inactive: BT-549 breast 114% | MDA-MB-435 melanoma 104% | SW-620 colon 97.4% | MCF7 breast 88.6% | HCT-116 colon 110% | HCC-2998 colon 103% | KM12 colon 111%

O=C(Nc1cccc(C(F)(F)F)c1)Nc1ccc(OCc2nnc(-c3ccc(Cl)cc3)o2)c(F)c1
inactive: BT-549 breast 104% | MDA-MB-435 melanoma 83.2% | SW-620 colon 71.8% | MCF7 breast 53.6% | HCT-116 colon 37.1% | HCC-2998 colon 72.1% | KM12 colon 49.7%

O=C(CSCC(=O)N/N=C/c1ccccc1O)N/N=C\c1ccccc1O
inactive: MDA-MB-435 melanoma 50.9% | SW-620 colon 39.3% | MCF7 breast 19.5% | HCT-116 colon 16.6% | HCC-2998 colon 30.1% | KM12 colon 37.3%
active: BT-549 breast 1.06%

CCN1C2=C(SC(=S)C1=C1SC(C(=O)OC)=C(C(=O)OC)S1)SC(=Nc1ccc(OC)cc1)C2=O
active: BT-549 breast -80.5% | MDA-MB-435 melanoma -40.3% | SW-620 colon -67.4% | MCF7 breast 4.13% | HCT-116 colon -80% | HCC-2998 colon -66.3% | KM12 colon -89.1%

ClC1=C(Cl)C(Cl)=C(Cl)C1=C/C=C/c1ccccc1
active: BT-549 breast -12.6% | MDA-MB-435 melanoma -28.5% | SW-620 colon -55.2% | MCF7 breast -19.6% | HCT-116 colon -98% | HCC-2998 colon -93.3% | KM12 colon -77.8%

O=C(/C=C/c1ccccc1)CC(c1ccccc1)N1CCOCC1 (configuration not stated)
inactive: MDA-MB-435 melanoma 11.8% | MCF7 breast 11.1% | HCC-2998 colon 20.8%
active: BT-549 breast -79.4% | SW-620 colon -16.7% | HCT-116 colon -97% | KM12 colon -81%

O=C1c2ccccc2-c2c1nc1ccccc1[n+]2[O-]
inactive: BT-549 breast 98.2% | MDA-MB-435 melanoma 110% | SW-620 colon 97.5% | MCF7 breast 95.8% | HCT-116 colon 98.5% | HCC-2998 colon 104% | KM12 colon 101%

CCSc1nnc2n(Cc3ccccc3)c(=O)c3c(C)c(C(N)=O)sc3n12
inactive: BT-549 breast 88.9% | MDA-MB-435 melanoma 105% | SW-620 colon 109% | MCF7 breast 96.8% | HCT-116 colon 100% | HCC-2998 colon 101% | KM12 colon 105%

COc1ccc(/C=C2\COc3ccc(O)c(O)c3C2=O)cc1OC
active: MDA-MB-435 melanoma -0.882% | SW-620 colon 4.03% | HCT-116 colon -24.8%
inactive: BT-549 breast 29.4% | MCF7 breast 13% | HCC-2998 colon 46.1% | KM12 colon 10.4%

Oc1[nH]c2ccc(Cl)cc2c1/C=c1/ccc2c(c1)N=C(c1ccc(C(F)(F)F)cc1)N=2
inactive: BT-549 breast 88.4% | MDA-MB-435 melanoma 42.7% | SW-620 colon 84.3% | MCF7 breast 27.6% | HCT-116 colon 50.1% | HCC-2998 colon 61.5% | KM12 colon 45.4%

COc1cc2c(c(OC)c1OC)-c1ccc(NN(C(=O)c3ccccc3)C(=O)c3ccccc3)c(=O)cc1[C@@H](NC(C)=O)CC2 (tested in a mixture with another compound)
active: MDA-MB-435 melanoma -68.8% | HCC-2998 colon 6.05% | KM12 colon 9.8%
inactive: BT-549 breast 37.3% | SW-620 colon 17.1% | MCF7 breast 24% | HCT-116 colon 12.1%

Clc1cccc(Cc2cn3cc(-c4ccccc4)nc3s2)c1
inactive: BT-549 breast 77.5% | MDA-MB-435 melanoma 33.1% | SW-620 colon 30.2% | MCF7 breast 21.1% | HCT-116 colon 42.6% | HCC-2998 colon 17.7% | KM12 colon 12.1%

CCc1[nH]nc(-c2ccc(OC)cc2)c1-c1ccccc1OCCN(CC)CC
inactive: BT-549 breast 87.7% | MDA-MB-435 melanoma 101% | SW-620 colon 104% | MCF7 breast 93.2% | HCT-116 colon 83.9% | HCC-2998 colon 103% | KM12 colon 106%

COc1cc(/C=C2\COc3ccc(O)c(O)c3C2=O)cc(OC)c1
inactive: MCF7 breast 16.7% | HCC-2998 colon 25.1%
active: BT-549 breast 3.92% | MDA-MB-435 melanoma 0.577% | SW-620 colon -19.3% | HCT-116 colon -56% | KM12 colon -11.1%

COc1cc(C2NC(c3ccc(Cl)cc3)C(C)/C(=N/NC(N)=S)C2C)cc(OC)c1OC (configuration not stated)
inactive: BT-549 breast 111% | MDA-MB-435 melanoma 107% | SW-620 colon 106% | MCF7 breast 90.3% | HCT-116 colon 73.1% | HCC-2998 colon 126% | KM12 colon 88.6%

O=C(CCc1nnc2sc(-c3ccc(Cl)cc3Cl)nn12)c1nc2ccccc2[nH]1
active: BT-549 breast -28.2% | MDA-MB-435 melanoma -39.7% | SW-620 colon -34.3% | MCF7 breast -40.7% | HCT-116 colon -84.7% | HCC-2998 colon -90.3% | KM12 colon -27%

O=C1c2ccccc2C(=O)c2c1cccc2-n1nnc2ccccc21
inactive: BT-549 breast 113% | MDA-MB-435 melanoma 121% | SW-620 colon 105% | MCF7 breast 112% | HCT-116 colon 86.5% | HCC-2998 colon 83.4% | KM12 colon 110%

CCC(c1ccccc1)c1noc(CCN(CC)CC)n1 (configuration not stated)
inactive: BT-549 breast 84.6% | MDA-MB-435 melanoma 110% | SW-620 colon 120% | MCF7 breast 86.5% | HCT-116 colon 92% | HCC-2998 colon 106% | KM12 colon 105%

Cc1cc(NC(=O)Nc2cccc3ccccc23)no1
inactive: BT-549 breast 79.9% | MDA-MB-435 melanoma 101% | SW-620 colon 109% | MCF7 breast 84% | HCT-116 colon 95% | HCC-2998 colon 104% | KM12 colon 112%

O=C(C(=O)N1CCCCC1)c1ccc(OC2OC(CO)C(O)C(O)C2O)cc1 (configuration not stated)
inactive: BT-549 breast 116% | MDA-MB-435 melanoma 107% | SW-620 colon 109% | MCF7 breast 94.3% | HCT-116 colon 109% | HCC-2998 colon 108% | KM12 colon 115%

S=C1SCN(Cc2ccccc2)CN1Cc1ccco1
inactive: BT-549 breast 102% | MDA-MB-435 melanoma 37.8% | SW-620 colon 41.7% | MCF7 breast 18.2% | HCT-116 colon 25.5% | HCC-2998 colon 103% | KM12 colon 58.2%

Clc1ccc2nc(Cl)c3ccccc3c2c1
inactive: BT-549 breast 89.6% | MDA-MB-435 melanoma 50.3% | SW-620 colon 78.3% | MCF7 breast 89.7% | HCT-116 colon 19.4% | HCC-2998 colon 89.3% | KM12 colon 55.7%

Cc1nn(-c2ccc(Cl)cc2)c2nc3c(nc12)C(=O)c1ccccc1-3
inactive: BT-549 breast 82% | MDA-MB-435 melanoma 67.5% | SW-620 colon 83.4% | MCF7 breast 49.1% | HCT-116 colon 39.9% | HCC-2998 colon 52.5% | KM12 colon 78.8%

CCC1=C(c2ccc(OC)cc2)C(C)(C)Oc2cc(O)c(CN3CCCC3)cc21
inactive: BT-549 breast 65.7% | MDA-MB-435 melanoma 70.9% | SW-620 colon 89.7% | MCF7 breast 89.7% | HCT-116 colon 46.9% | HCC-2998 colon 18.1% | KM12 colon 81.1%

COC1=CC(c2ccc[nH]2)=N/C1=C\c1[nH]c(C)c(C(=O)CCC(=O)Oc2ccc3c(c2)CCC2C3CC[C@]3(C)C(=O)CC[C@@H]23)c1C (some centres not stated)
inactive: BT-549 breast 70.2% | MDA-MB-435 melanoma 93.7% | SW-620 colon 27.9% | MCF7 breast 50.2% | HCT-116 colon 20.3% | HCC-2998 colon 79.8% | KM12 colon 53.6%

O=C(c1ccccc1)c1ccccc1Cl
inactive: BT-549 breast 85.8% | MDA-MB-435 melanoma 102% | SW-620 colon 106% | MCF7 breast 107% | HCT-116 colon 101% | HCC-2998 colon 117% | KM12 colon 96%

Cc1nc2c(O)cccc2cc1CO
inactive: BT-549 breast 149% | MDA-MB-435 melanoma 109% | SW-620 colon 108% | MCF7 breast 96.8% | HCT-116 colon 107% | HCC-2998 colon 103% | KM12 colon 113%

CCN(CC)CCCNCCCNc1cc(OC)cc2cccnc12
active: MCF7 breast -46.8%
inactive: BT-549 breast 100% | MDA-MB-435 melanoma 103% | SW-620 colon 38.7% | HCT-116 colon 86.5% | HCC-2998 colon 83.7% | KM12 colon 78.8%

C=C(C[C@](O)(C(=O)/C=C/c1ccc(Cl)cc1)C(=O)OC)c1ccccc1
inactive: BT-549 breast 79.5% | MDA-MB-435 melanoma 66.5% | SW-620 colon 30.3% | HCT-116 colon 34.9% | HCC-2998 colon 41.9% | KM12 colon 15.3%
active: MCF7 breast 5.85%

Cc1ccc2c(c1)O/C(=C\c1ccc([N+](=O)[O-])o1)C2=O
inactive: BT-549 breast 25.9% | HCC-2998 colon 64.3% | KM12 colon 86%
active: MDA-MB-435 melanoma -8.75% | SW-620 colon -56.5% | MCF7 breast 9.48% | HCT-116 colon -47.7%

Cn1c(N)c(N=O)c(=O)[nH]c1=O
inactive: BT-549 breast 93.5% | MDA-MB-435 melanoma 108% | SW-620 colon 107% | MCF7 breast 106% | HCT-116 colon 104% | HCC-2998 colon 118% | KM12 colon 99%

COc1ccc(-c2c(-c3cc(OC)c(OC)c(OC)c3)noc2N)cc1
inactive: BT-549 breast 13.2% | SW-620 colon 21.7% | MCF7 breast 17.1% | HCC-2998 colon 17.4%
active: MDA-MB-435 melanoma -6.19% | HCT-116 colon 8.77% | KM12 colon 7.28%

N#CCNc1ccccc1N
inactive: BT-549 breast 87.2% | MDA-MB-435 melanoma 106% | SW-620 colon 100% | MCF7 breast 88.8% | HCT-116 colon 85.3% | HCC-2998 colon 96.9% | KM12 colon 94%

C/C(=N/N=C(N)N)c1ccc(Cl)cc1
active: BT-549 breast -0.709%
inactive: MDA-MB-435 melanoma 71.7% | SW-620 colon 112% | MCF7 breast 83.9% | HCT-116 colon 85.7% | HCC-2998 colon 57.8% | KM12 colon 93.2%

O=C1Nc2ccccc2C12Nc1cc(Cl)ccc1S2 (configuration not stated)
inactive: BT-549 breast 76.2% | MDA-MB-435 melanoma 95.4% | SW-620 colon 120% | MCF7 breast 59.7% | HCT-116 colon 84.5% | HCC-2998 colon 110% | KM12 colon 80.4%
